Values joined by “and” are separate entries in the source; they are usually repeats but may differ in a detail not shown here. Equal values may be shown once. About 79,000 compounds went through this panel and 15% of them were active in at least one assay; those are over-represented in the sample as a whole. Values without a mark were called inactive. Active and inactive are the calls of the source. No stated cut-off is given here; in the data, active means growth inhibition above about 70%; inactive means the rest.
experiment: NCI Yeast Anticancer Drug Screen. Data for the sgs1 mgt1 strain (AID 161);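 further: 0% = growth of cultures given vehicle only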; conditions: S. cerevisiae sgs1 mgt1 strain, stronger effect = higher value; at 50.0 µM unless noted
Description: Growth inhibition of yeast strains with defined genetic alterations is measured as a screen for potential anti-cancer activity. Selected strains with alterations in DNA damage repair or cell cycle control were exposed to compounds and growth inhibition was measured relative to vehicle treated controls. The strain used in this assay is sgs1 mgt1

Row | Structure (SMILES) | growth inhibition
1 | C(=C1CCCCC1)c1ccccn1 | -10.7%
2 | CSc1nc2c([nH]1)c(=O)n(C)c(=S)n2C | -0.85%
3 | CN(C)c1ccc(C(=O)Cc2ccc3ccccc3n2)cc1 | 99.1% (active)
4 | CC(C)(C)c1ccncc1 | -16.4%
5 | O=C1c2ccccc2C(=O)N1/N=[N+](\[O-])c1ccccc1 | 17.2%
6 | Cc1nc2[nH]c(=O)[nH]c(=O)c2s1 | -1.25%
7 | CCSC(SCC)C(NC(C)=O)C(O)C(O)C(O)CO (stereo not given) | 3.7%
8 | O=C(Cc1ccccc1)NCCCN(CCCCN(CCCNC(=O)Cc1ccccc1)C(=O)OCc1ccccc1)C(=O)OCc1ccccc1 | -2.7%
9 | C=C(C)C(=O)O[C@H]1[C@H]2[C@H](OC(=O)[C@H]2C)[C@H](O)[C@@H](C)[C@@H]2C=CC(=O)[C@]21C | 69.8%
10 | Cc1ccc([N+](=O)[O-])cc1N | 4.15%
11 | O=C(COc1ccc(Cl)cc1)N1CCN(C(=O)COc2ccc(Cl)cc2)c2ccccc21 | 23.9%
12 | Cc1c([N+](=O)[O-])cc(C(C)(C)C)c(OC(=O)c2ccccc2)c1[N+](=O)[O-] | 41%
13 | Clc1nn2cnnc2c2ncccc12 | 2.95%
14 | Clc1cccc(Nc2ncnc3nc[nH]c23)c1 | 5.1%
15 | O=C(O)CCC1NC(/C(=C/c2ccccc2O)NC(=O)c2ccccc2)OC1=O (stereo not given) | -14.1%
16 | CC(C)=CCCC(C)CCOc1cccc(C)c1 (stereo not given) | -6.95%
17 | Cc1ccc(S(=O)(=O)NC(=O)NNc2ccc(F)cc2)cc1 | 1.65%
18 | CSc1ncc(C(N)=O)c(N)n1 | -3.35% and -9.65%
19 | Cc1cn(C2CC(OP(=O)(O)OCC3OC(n4ccc(N)nc4=O)C(O)C3O)C(CO)O2)c(=O)[nH]c1=O (stereo not given) | 8.15%
20 | O=C(Nc1ccccc1)Nc1ccc([N+](=O)[O-])cc1[N+](=O)[O-] | 26.9%

Row | Structure (SMILES) | growth inhibition
21 | O=C(O)c1ccccc1S(=O)Cc1ccc(Br)cc1 (stereo not given) | -23.1%
22 | COc1ccc(/C=N/N2CN(C(C)C(=O)O)B(NCCC(C)C)N=C2N)cc1OC (stereo not given) | 20.9%
23 | Nn1c(-c2ccccc2)nc2ccc(Br)cc2c1=O | 18.5%
24 | CCOC(=O)/C(=C\c1ccccc1)c1ccccc1 | 9.65%
25 | C/C=C(/I)CBr | 1.75%
26 | CC1CCC2C(C)C(=O)OC2C2(C)C(=O)C=CC12 (stereo not given) | 13.7%
27 | Cc1ccc(OCC(=O)N2N=C(c3ccccc3)CC2(O)c2ccccc2)cc1 (stereo not given) | -30.6%
28 | O=C(CCl)Oc1ccc(C(=O)O)cc1 | -1.8%
29 | C/C(=N\NC(N)=O)C1(O)CCCCC1 | -17.3%
30 | CC(=O)C[n+]1ccccc1 | -1.75%
31 | C[n+]1cn(-c2nc3ccccc3nc2[N-]S(=O)(=O)c2ccccc2)c2ccccc21 | -13.2%
32 | CCOC(=O)C(C)N1C(=O)c2ccccc2C1=O (stereo not given) | -22%
33 | C=C1CC(COc2ccc3c(C)c(Cl)c(=O)oc3c2)(c2ccccc2)OC1=O (stereo not given) | 40%
34 | CCCCCC=C(c1cc(Cl)c(OC)c(C(N)=O)c1)c1cc(Cl)c(OC)c(C(N)=O)c1 | -12.4%
35 | CC(C)(C)CNCCO | -2%
36 | Nc1ccccc1S(=O)(=O)Nc1ccccc1 | 12.5%
37 | COc1cc2cnc3c4cc(OC(C)C)c(OC)cc4ccc3c2cc1OC | -20.1%
38 | Cc1ccc(NC(=O)CC/C(CC(=O)C(C)(C)C)=N/NC(=O)c2cc3ccccc3cc2O)cc1C | 0.35%
39 | O=C1CCCNC(=O)N1 | -19.3%
40 | COC(=O)c1nnn(-c2ccc(Cl)cc2C)c1C(=O)c1ccc(OC)cc1 | -11.8%

Source: PubChem BioAssay (NCI)
